# Results from the supplement of paper PMC3334620.
# Whole data set: some 33,000 sequences, median “E-score (-0.5 to 0.5)” near -0.016, cut for the highest 2% near 0.3. For the sample, the highest values were picked, then their nearest neighbours and some sequences at random.
# Molecular target: T1, Yer184c (UniProt P39961)
# T1 sequence: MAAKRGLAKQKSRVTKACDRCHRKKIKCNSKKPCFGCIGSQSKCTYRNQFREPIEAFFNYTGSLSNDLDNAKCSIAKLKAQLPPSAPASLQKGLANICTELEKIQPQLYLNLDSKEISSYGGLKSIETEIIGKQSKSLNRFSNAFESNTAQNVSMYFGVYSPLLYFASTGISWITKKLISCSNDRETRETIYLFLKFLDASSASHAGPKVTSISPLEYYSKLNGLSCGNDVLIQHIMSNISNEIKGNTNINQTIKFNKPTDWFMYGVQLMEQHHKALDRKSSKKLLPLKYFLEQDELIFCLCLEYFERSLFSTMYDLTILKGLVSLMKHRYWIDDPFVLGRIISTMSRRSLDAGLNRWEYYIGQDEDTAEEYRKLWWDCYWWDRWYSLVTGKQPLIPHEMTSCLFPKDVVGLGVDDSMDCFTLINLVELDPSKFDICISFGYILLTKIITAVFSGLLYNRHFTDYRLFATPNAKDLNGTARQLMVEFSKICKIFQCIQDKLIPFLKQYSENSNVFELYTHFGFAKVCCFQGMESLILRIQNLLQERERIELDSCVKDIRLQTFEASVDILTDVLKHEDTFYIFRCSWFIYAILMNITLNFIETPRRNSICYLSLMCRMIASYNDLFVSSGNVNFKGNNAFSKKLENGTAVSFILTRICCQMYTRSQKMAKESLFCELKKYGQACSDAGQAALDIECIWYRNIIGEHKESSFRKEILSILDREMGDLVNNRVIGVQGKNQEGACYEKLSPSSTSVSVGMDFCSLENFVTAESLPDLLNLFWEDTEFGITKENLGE
# Assay: PBM E-score (8-mer binding enrichment) (E-score (-0.5 to 0.5)); higher = stronger / more preferred TF binding
# Settings: protein concentration: 100 nM; construct: GST-full length
# Method: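 Universal 'all 10-mer' protein binding microarrays (Agilent AMADID 015681) probed with GST-tagged S. cerevisiae TFs (full-length or DBD) made by in vitro transcription/translation (PURExpress), about 100-200 nM. Bound TF was detected with fluorescent anti-GST. Each ungapped 8-mer (which stands for itself and its reverse complement) is scored by the PBM enrichment score (E-score), a modified Wilcoxon-Mann-Whitney statistic from -0.5 to +0.5, computed with the Universal PBM Analysis Suite. Scale: above 0.35 generally sequence-specific binding.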
row,Sequence,PBM E-score
1,AAGCTCCG,0.339
2,GTACCGAA,0.227
3,AGAGAGAT,0.0462
4,AACGGATG,0.197
5,AACCGGTG,0.214
6,GCCGAGTA,0.262
7,AGCTTTCG,0.105
8,GCTTCGCA,-0.163
9,CTCCGGGC,0.0789
10,ACCGAAGA,0.344
11,CATGCCGC,0.181
12,ACGGCCGC,0.244
13,CAGGTATA,-0.163
14,AAACCCGC,0.135
15,CAAAGGGA,-0.166
16,TACTATGA,0.142
17,ACCCCGCA,-0.0654
18,CGGAGCGA,0.332
19,CCGGCAAA,0.374
20,AGGGACTG,-0.316
21,CTCGAAAA,-0.0323
22,CATGGCGC,-0.0606
23,AGTGCCAG,-0.28
24,AGCCGGCT,0.36
25,AACCGGGT,0.202

row,Sequence,PBM E-score
1,CCCGAACC,0.0911
2,AATATCAT,0.142
3,CAATCTGC,-0.14
4,CCACGGAA,0.338
5,TAGTCTAA,-0.101
6,AAATTGAT,0.159
7,ACCTCCGG,0.357
8,GTATACAA,0.125
9,GTACCGGA,0.285
10,AGTTACCA,0.0704
11,GCCGAGCA,0.186
12,CAGGATAA,-0.0581
13,CTTGACAA,0.152
14,ATAGCCGA,0.299
15,TAATCTGA,-0.00734
16,AATCCGGA,0.401
17,AATAATAA,0.285
18,AGAGGTTA,-0.0189
19,AACGGACT,0.14
20,GGCCGAAA,0.398
21,ACGAAGAA,0.258
22,ATATATAT,0.336
23,GCGGGACC,-0.0189
24,GGAGTGCC,0.0423
25,ATGGCGTA,-0.111

row,Sequence,PBM E-score
1,CAACTAGC,0.0974
2,CCCCGGGA,0.119
3,GCGCCCTA,-0.135
4,AGCTCATG,-0.175
5,CACGGATA,0.332
6,TCTGCGAA,-0.186
7,CCCGGACA,0.283
8,TGGCGAAA,0.0101
9,CGGCGCAA,0.178
10,CCGGCTTC,0.307
11,CCGAATCA,0.233
12,ATGGTTTC,0.0728
13,CCCGGTAA,0.221
14,GTCCGAAC,0.23
15,GGGACAAC,-0.0988
16,CACTTTCC,0.021
17,ACGGGAAA,0.159
18,ACTTTCTA,-0.0235
19,CGGCAAGA,0.317
20,AGTGCCGG,0.337
21,ATGCCAAT,-0.0596
22,CACGGGGC,-0.0464
23,CGGCGCAC,0.216
24,TCTATGAA,0.112
25,AAGGCTGC,-0.0369

row,Sequence,PBM E-score
1,CAATTCCA,-0.0791
2,GGTCTTGA,-0.0168
3,CGGCGCCA,0.162
4,ACTCTCGG,0.344
5,TCCGAAGA,0.376
6,CATACCAC,0.0462
7,CCTGGTTC,-0.0462
8,AAAAGCCG,0.244
9,CAGCCGGG,0.127
10,ATTTCCGG,0.445
11,AAAACTGC,0.0178
12,CATCGGAA,0.278
13,TCGAAAAA,0.169
14,CACCGCGG,0.242
15,AGAAATTA,0.354
16,ACACAGGT,-0.289
17,TACGGGAA,0.142
18,GCTGCGAA,0.0893
19,CACCGAAC,0.143
20,ACTATATA,0.19
21,AACCGGCT,0.264
22,AAATTTAT,0.286
23,CTCGACCC,-0.118
24,ATATGGAT,-0.0237
25,GCGGCTTA,0.025

row,Sequence,PBM E-score
1,TCGGAACA,0.408
2,ATCCGGAC,0.322
3,AATCTCCG,0.3
4,AAAGCCGA,0.174
5,ACCCGGCG,0.198
6,TCGGGTAA,0.0925
7,CGGGGAGC,-0.0385
8,ATAACAAT,0.115
9,ACCGGACT,0.101
10,ATACGACC,-0.182
11,ATCGGCCC,0.113
12,GAAGGGGA,-0.201
13,GCGCGGGA,0.0199
14,ATCGCCGG,0.39
15,ATCTCGGG,0.219
16,ACTCCGAA,0.241
17,AGGCGAGG,-0.204
18,CGCGCACA,0.112
19,CAACGGAA,0.36
20,CCTTAAGG,-0.0623
21,ATTTCGCA,0.24
22,CAATCCTC,-0.113
23,CACATTCG,0.097
24,AACGGAGC,-0.0449
25,GCATTCCC,-0.182

row,Sequence,PBM E-score
1,ATCGCAGA,-0.132
2,CTAGAAAG,-0.0631
3,CCAACGTA,-0.105
4,ATTTTAAC,0.028
5,CTTGTCTC,0.0611
6,AGCCGAGG,0.336
7,CCGCCGAC,0.109
8,GCCGGTAA,0.346
9,GCCCAAGC,-0.0265
10,GGACCACC,-0.116
11,GAGCAACA,0.128
12,ACCCCACC,0.0874
13,CCATTAAG,-0.0869
14,CCGGACTA,0.273
15,ATTGAATA,0.24
16,TTTATAAA,0.348
17,AAGGCTAT,-0.0663
18,CCGTGCGA,0.166
19,TGCAAACA,-0.168
20,CTAGTAAC,-0.0898
21,AAGTTCCT,0.0951
22,GTGAATCA,-0.0703
23,CGGACCAG,0.185
24,GAAGTACA,0.0369
25,ACCGGATA,0.187

row,Sequence,PBM E-score
1,AAACGGAG,0.152
2,GAACTCAA,0.0685
3,CCGTGCCA,-0.127
4,CGGATGGA,0.207
5,ATAAGATC,-0.0275
6,ATCGGCGA,0.128
7,GCGGATCC,0.161
8,TGACCGAA,0.228
9,GACACCTA,-0.129
10,ATCCGGCA,0.296
11,GACGGCCA,-0.117
12,ATTCCCGG,0.384
13,AACTCCGC,-0.0142
14,CGAGCCCC,-0.186
15,TACTAGTA,0.338
16,CATGAGAC,-0.0666
17,AATACCCG,0.104
18,CTCCGGAA,0.402
19,GACGGAAA,0.213
20,ACTAAGGC,-0.0457
21,GCCCGAAC,0.0908
22,GACATTGC,-0.175
23,ACGGCTAA,0.233
24,CGAACACG,0.172
25,ACCGAAAG,0.181

row,Sequence,PBM E-score
1,GTATAAAA,0.325
2,AGTCCGGC,0.289
3,CGGAACAA,0.39
4,TGATAAAA,0.178
5,CTCAGTAA,-0.0129
6,AAAATTAT,0.316
7,ACCGGCCA,0.173
8,ATATGGTG,-0.0255
9,AACCGACG,0.189
10,CAAGCCGG,0.327
11,CGTCAACC,-0.137
12,CGCCGAAG,0.328
13,TAGCTCCA,-0.0638
14,CATCCGGA,0.375
15,ATCCGAGA,0.252
16,CTTCCGAC,0.173
17,ATCCGGGC,0.363
18,AATCCGTA,0.0372
19,AGGTCGAA,-0.0466
20,CCTTGCTC,-0.141
21,AGCCCGGA,0.314
22,ATCGCCGA,0.365
23,GCGGGGAA,-0.0187
24,CCGGGTTA,0.25
25,GGTAGGTA,-0.127

row,Sequence,PBM E-score
1,CTCGGAAA,0.289
2,CATCCGAC,0.247
3,GATCTCGA,0.115
4,AACTGGGA,-0.151
5,AGTCCGGG,0.212
6,CGGGTTCC,0.246
7,AGATATCC,0.0863
8,ACCGCGGA,0.314
9,AGAACAAA,0.349
10,GAACCGGC,0.18
11,CATCCGCC,0.0602
12,GCGGAGTA,0.0105
13,CGCGGAAC,0.382
14,CAACAGCG,-0.182
15,CTTTCGGA,0.286
16,CCATCCGG,0.143
17,AACGATGT,0.13
18,CTCTCCGA,0.149
19,GATTCGGA,0.329
